Test results taken from PubChem BioAssay (EPA / NIEHS).
Active and inactive are the calls of the source. Rule for the calls: active = hit-call score of the fitted dose curve at least 0.9, where 1 is the maximum; inactive = score below 0.9.

Assays:
[1] = ATG_CRE_CIS: Attagene CIS-FACTORIAL HepG2 Assay for human cAMP Responsive Element (CRE) binding protein 3 (AID 2282926); settings: HepG2 CRE cis-reporter, Attagene multiplexed mRNA; actives raise or lower the signal
Procedure, shortened: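 Endogenous CRE-binding activity in HepG2 is reported through a cis-regulated transfected reporter. Following a day of exposure, mRNA levels are determined by reverse transcription PCR and fluorescent fragment analysis; fits run in both directions versus DMSO.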

[2] = molecular target: CCAAT/enhancer-binding protein beta (Homo sapiens) (UniProt P17676); experiment: ATG_C_EBP_CIS: Attagene CIS-FACTORIAL HepG2 Assay for human CCAAT/Enhancer Binding Protein (C/EBP) beta (AID 2282927); settings: HepG2 Attagene cis-factorial transcription factor reporter; actives raise or lower the signal
Sequence of CCAAT/enhancer-binding protein beta (Homo sapiens) (P17676 whole entry, looked up): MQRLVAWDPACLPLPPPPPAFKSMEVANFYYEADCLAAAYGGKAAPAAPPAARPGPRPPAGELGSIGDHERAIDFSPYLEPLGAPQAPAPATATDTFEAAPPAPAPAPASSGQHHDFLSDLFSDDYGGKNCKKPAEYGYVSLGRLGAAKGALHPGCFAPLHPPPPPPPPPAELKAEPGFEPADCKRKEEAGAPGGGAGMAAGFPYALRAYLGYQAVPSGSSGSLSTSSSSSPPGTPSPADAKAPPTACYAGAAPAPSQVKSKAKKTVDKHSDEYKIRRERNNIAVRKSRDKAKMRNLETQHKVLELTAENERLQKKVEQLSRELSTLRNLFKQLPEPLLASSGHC
Procedure, shortened: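 Transiently transfected HepG2 (MRTU library, endogenous TF-driven promoters); 24 h dosing; total RNA → oligo(dT) RT → PCR → 6-FAM primer extension → HpaI digest → CE; fit bidirectionally vs DMSO.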

[3] = ATG_CMV_CIS: Attagene CIS-FACTORIAL HepG2 Assay for human CMV (Internal Marker) (AID 2282928); settings: HepG2 CMV promoter reporter, transcription factor profiling; actives raise or lower the signal;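 note: endpoint acts as a background internal control marker rather than a target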
Procedure, shortened: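 HepG2 cells transiently transfected with multiple cis-regulated reporter units; 24 h compound exposure. Reporter mRNA quantified by RT-PCR, 6-FAM primer-extension labeling, HpaI digestion and capillary electrophoresis; bidirectional fitting against DMSO baseline.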

[4] = molecular target: Aryl hydrocarbon receptor (Homo sapiens) (UniProt P35869); experiment: ATG_Ahr_CIS: Attagene CIS-FACTORIAL HepG2 Assay for human Aryl Hydrocarbon Receptor (Ahr) (AID 2282930); settings: HepG2 AhR cis-factorial reporter transcription; actives raise or lower the signal
Sequence of Aryl hydrocarbon receptor (Homo sapiens) (P35869 whole entry, looked up): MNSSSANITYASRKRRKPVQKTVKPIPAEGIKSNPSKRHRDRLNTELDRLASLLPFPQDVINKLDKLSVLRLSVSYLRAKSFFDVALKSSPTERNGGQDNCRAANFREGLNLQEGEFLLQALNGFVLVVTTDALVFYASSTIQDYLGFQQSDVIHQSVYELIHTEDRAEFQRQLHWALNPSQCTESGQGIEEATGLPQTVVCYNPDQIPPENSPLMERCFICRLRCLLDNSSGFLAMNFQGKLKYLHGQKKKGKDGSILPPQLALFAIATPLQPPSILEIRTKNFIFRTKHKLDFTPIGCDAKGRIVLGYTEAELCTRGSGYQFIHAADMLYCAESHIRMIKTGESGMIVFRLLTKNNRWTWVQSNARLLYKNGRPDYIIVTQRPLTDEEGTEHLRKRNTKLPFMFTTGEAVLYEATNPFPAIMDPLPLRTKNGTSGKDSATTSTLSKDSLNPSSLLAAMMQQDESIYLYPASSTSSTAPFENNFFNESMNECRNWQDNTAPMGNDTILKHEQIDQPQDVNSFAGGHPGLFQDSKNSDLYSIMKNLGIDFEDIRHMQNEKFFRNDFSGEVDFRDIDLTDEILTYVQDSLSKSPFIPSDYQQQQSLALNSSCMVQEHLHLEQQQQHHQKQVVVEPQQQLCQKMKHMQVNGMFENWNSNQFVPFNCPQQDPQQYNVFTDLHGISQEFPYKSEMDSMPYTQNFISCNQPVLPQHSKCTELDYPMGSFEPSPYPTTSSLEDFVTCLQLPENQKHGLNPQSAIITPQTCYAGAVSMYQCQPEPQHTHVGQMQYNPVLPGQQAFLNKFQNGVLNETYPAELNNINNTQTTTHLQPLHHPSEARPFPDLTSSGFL
Procedure, shortened: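 Read-out: reporter mRNA quantified by RT-PCR with fluorescent primer extension and capillary electrophoresis. Human HepG2 liver cells carried transfected cis-promoter reporter units and were exposed to chemical for 24 h; gain or loss fitted relative to DMSO.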

[5] = ATG_AP_1_CIS: Attagene CIS-FACTORIAL HepG2 Assay for human Activator Protein 1 (AP-1) (AID 2282931); settings: HepG2 Attagene cis-factorial AP-1 reporter mRNA; actives raise or lower the signal
Procedure, shortened: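 Bidirectional concentration-response fitting against DMSO controls. Underlying signal: reporter mRNA from cis-promoter constructs in transiently transfected HepG2, measured after 24 h by RT-PCR and capillary electrophoresis.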

[6] = ATG_AP_2_CIS: Attagene CIS-FACTORIAL HepG2 Assay for human Activator Protein 2 (AP-2) (AID 2282932); settings: HepG2 AP-2 cis-reporter, Attagene transcription factor profiling; actives raise or lower the signal
Procedure, shortened: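 HepG2 cells transiently transfected with cis-element reporter units and exposed for 24 h. Reporter mRNA measured by RT-PCR, FAM labelling, HpaI digestion and capillary electrophoresis. Changes in either direction fitted relative to DMSO.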

[7] = ATG_BRE_CIS: Attagene CIS-FACTORIAL HepG2 Assay for human Bone Morphogenetic Protein (BMP) Response Element (BRE) (AID 2282933); settings: HepG2 BMP response element reporter, Attagene transcription factor profiling; actives raise or lower the signal
Procedure, shortened: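 A HepG2 multiplex reporter system measured inducible reporter mRNA 24 h post-dosing. Detection: RT-PCR, 6-FAM primer extension, HpaI digestion, capillary electrophoresis. Activity fitted bidirectionally relative to DMSO.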

[8] = molecular target: Retinoic acid receptor alpha (Homo sapiens) (UniProt P10276); experiment: ATG_DR5_RAR_CIS: Attagene CIS-FACTORIAL HepG2 Assay for human Retinoic Acid Receptor Alpha (RARE), DR5 submotif (AID 2282934); settings: HepG2 Attagene cis-factorial RARE DR5 reporter, mRNA; actives raise or lower the signal
Sequence of Retinoic acid receptor alpha (Homo sapiens) (P10276 whole entry, looked up): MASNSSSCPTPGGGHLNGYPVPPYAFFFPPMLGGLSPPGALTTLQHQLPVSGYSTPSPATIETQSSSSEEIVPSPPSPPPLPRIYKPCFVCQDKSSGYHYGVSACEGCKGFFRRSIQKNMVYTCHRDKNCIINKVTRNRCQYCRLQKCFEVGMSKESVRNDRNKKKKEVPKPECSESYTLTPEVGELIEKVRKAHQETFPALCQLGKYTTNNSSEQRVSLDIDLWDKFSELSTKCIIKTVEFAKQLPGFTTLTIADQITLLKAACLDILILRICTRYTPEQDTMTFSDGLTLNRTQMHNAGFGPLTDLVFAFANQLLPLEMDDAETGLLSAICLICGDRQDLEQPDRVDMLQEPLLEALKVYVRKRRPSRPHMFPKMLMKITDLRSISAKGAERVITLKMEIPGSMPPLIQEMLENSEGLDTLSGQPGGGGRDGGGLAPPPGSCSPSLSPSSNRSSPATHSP
Procedure, shortened: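 Read-out: DR5-driven reporter transcript measured by RT-PCR, 6-FAM primer extension, HpaI digest and capillary electrophoresis. Human HepG2 liver cells carry transiently transfected cis-element reporter constructs; dosing lasts 24 h. Gain or loss of signal fitted against DMSO baseline.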

[9] = molecular target: Transcription factor E2F1 (Homo sapiens) (UniProt Q01094); experiment: ATG_E2F_CIS: Attagene CIS-FACTORIAL HepG2 Assay for human E2F Transcription Factor 1 (AID 2282935); settings: HepG2 Attagene cis-reporter, E2F reporter RNA transcripts; actives raise or lower the signal
Sequence of Transcription factor E2F1 (Homo sapiens) (Q01094 whole entry, looked up): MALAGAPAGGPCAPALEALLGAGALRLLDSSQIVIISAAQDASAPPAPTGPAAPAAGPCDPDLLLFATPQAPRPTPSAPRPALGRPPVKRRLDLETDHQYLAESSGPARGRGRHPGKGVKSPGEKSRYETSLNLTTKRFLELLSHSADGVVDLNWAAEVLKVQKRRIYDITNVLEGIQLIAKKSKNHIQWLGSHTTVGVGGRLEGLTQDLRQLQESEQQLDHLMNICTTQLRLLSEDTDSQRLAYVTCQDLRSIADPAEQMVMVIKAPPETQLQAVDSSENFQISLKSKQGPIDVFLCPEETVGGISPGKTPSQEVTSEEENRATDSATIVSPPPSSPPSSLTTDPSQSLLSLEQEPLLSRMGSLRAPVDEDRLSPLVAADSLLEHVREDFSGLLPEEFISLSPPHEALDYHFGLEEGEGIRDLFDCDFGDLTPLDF
Procedure, shortened: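 Endogenous E2F1 activity read through cis-promoter reporter units transfected into HepG2. After 24 h compound treatment, reporter mRNA measured by RT-PCR, HpaI digestion and capillary electrophoresis. Bidirectional fit versus DMSO.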

[10] = ATG_DR4_LXR_CIS: Attagene CIS-FACTORIAL HepG2 Assay for human Liver X Receptor (LXR), DR4 submotif (AID 2282929); settings: HepG2 Attagene DR4 cis-reporter, mRNA transcription; actives raise or lower the signal
Procedure, shortened: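 Measures endogenous transcription factor activity via a DR4-driven reporter transcript in human HepG2 cells. Compounds incubated 24 h; mRNA quantified by RT-PCR and capillary electrophoresis, analysed as gain or loss of signal versus DMSO.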

Measured: AC50

c1ccc2c(c1)ccc1cc3c(ccc4ccccc43)cc12
active: [4] 0.0244 µM
not listed: [10]
inactive: all other assays above

CCCCCC/C=C/C=O
not listed: [10]
inactive: all other assays above

CC/C=C\CCOC(=O)CCCCC
not listed: [10]
inactive: all other assays above

COC(F)(F)C(F)(C(F)(F)F)C(F)(F)F
not listed: [10]
inactive: all other assays above

CCN(CCO)c1cccc(C)c1
active: [4] 55 µM
not listed: [10]
inactive: all other assays above

N[C@H]1C(O)O[C@H](CO)[C@H](O)[C@@H]1O (some centres undefined)
not listed: [10]
inactive: all other assays above

N#[N+]c1ccc2c(S(=O)(=O)[O-])cccc2c1O
not listed: [4] | [10]
inactive: all other assays above

CC(C)(C)c1ccc(-c2ccc(C(C)(C)C)cc2)cc1
active: [3] 51.8 µM
not listed: [10]
inactive: all other assays above

Cc1cc(O)c(Cl)c(C)c1Cl
active: [3] 23.9 µM
not listed: [4] | [10]
inactive: all other assays above

O=C(Oc1ccccc1)c1ccc2ccccc2c1O
active: [4] 17 µM | [5] 97.4 µM | [7] 76.2 µM
not listed: [10]
inactive: all other assays above

CCCCC(CC)COC(=O)c1ccccc1O (centres undefined)
not listed: [10]
inactive: all other assays above

CC=CC(=O)N(CC)c1ccccc1C
not listed: [10]
inactive: all other assays above

Cc1oncc1C(=O)Nc1ccc(C(F)(F)F)cc1
active: [5] 100 µM | [7] 127 µM
not listed: [4] | [10]
inactive: all other assays above

CCOCC(=O)O
not listed: [10]
inactive: all other assays above

CC1=CC[C@H]2C[C@@H]1C2(C)C
not listed: [4] | [8]
inactive: all other assays above

O=C(O)C(c1ccc(Cl)cc1)c1ccc(Cl)cc1
not listed: [9] | [10]
inactive: all other assays above

OCCc1ccncc1
not listed: [10]
inactive: all other assays above

O=C(c1ccccc1)C1CCC1
not listed: [10]
inactive: all other assays above

O=C(C(Cl)Cl)N1CCOC12CCCCC2
active: [5] 69.1 µM
not listed: [8] | [10]
inactive: all other assays above

O=C(Cl)c1cc(C(=O)Cl)cc(C(=O)Cl)c1
active: [4] 77.5 µM | [7] 125 µM
not listed: [10]
inactive: all other assays above
